This is an account of results in the supplement of paper PMC10981050.

Structures are written as SMILES. Several values for one entry are separate records, joined by “and”; a condition that tells them apart may be missing. Identical values can stand only once.

Common to all, as to assay: cell viability relative to vehicle control; higher = less cytotoxic
What all share (settings): 10 µM

Assay [1] deals with K562. In a few lines: (§1)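 Screening covered the Selleck bioactive, kinase and epigenetic probe libraries, less identity-inconsistent compounds, on CRISPR-edited mutant clones and isogenic wild-type clones of four leukaemia lines. Cells, at 2000 per well in 50 µL medium, received a single 10 µM acoustically dispensed dose. After 48 h the supernatant was removed and CellTiter-Glo luminescence was read. Viability was analysed in Genedata Screener as percent of the on-plate vehicle control.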

For assay [2], the system named is MARIMO. In a few lines:
as §1

Assay [3] relates to MOLM14. In a few lines: as §1
Assay [4] concerns OCI-AML2. The method, boiled down:
as §1

In general, cell viability refers to a read-out of living cells in per cent, often relative to untreated cells.

As for `O=C(O)C1=CO[C@@H](O[C@@H]2O[C@H](CO)[C@@H](O)[C@H](O)[C@H]2O)[C@H]2[C@@H]1C=C[C@]2(O)CO` [Monotropein], the cell viability in assay [1] (SRSF2 genotype: SRSF2 P95H/wt) is 110% and 104%; in assay [1] (SRSF2 genotype: SRSF2 wt/wt), 107%; in assay [2] (SRSF2 genotype: SRSF2 P95H/wt) it was 101%; in assay [2] (SRSF2 genotype: SRSF2 wt/wt) it was 106%; in assay [3] (SRSF2 genotype: SRSF2 P95H/wt), 104%; in assay [3] (SRSF2 genotype: SRSF2 wt/wt) it was 104%. Also, the cell viability in assay [4] (SRSF2 genotype: P95H/wt) turned out to be 90.7%; in assay [4] (SRSF2 genotype: wt/wt) it was 103%.

`C[C@@H]1O[C@@H](O[C@H]2[C@H](O[C@H]3CC[C@@]4(C)[C@@H](CC[C@]5(C)[C@@H]4CC=C4[C@@H]6CC(C)(C)CC[C@]6(C(=O)O)CC[C@]45C)[C@]3(C)CO)OC[C@H](O[C@@H]3O[C@H](CO)[C@@H](O)[C@H](O)[C@H]3O)[C@@H]2O)[C@H](O)[C@H](O)[C@H]1O` [Pulsatilla saponin D]: the cell viability was 0.56% and 0.59% in assay [1] (SRSF2 genotype: SRSF2 P95H/wt); 0.55% in assay [1] (SRSF2 genotype: SRSF2 wt/wt); 0.46% in assay [2] (SRSF2 genotype: SRSF2 P95H/wt); 0.67% in assay [2] (SRSF2 genotype: SRSF2 wt/wt); 0.5% in assay [3] (SRSF2 genotype: SRSF2 P95H/wt); 0.59% in assay [3] (SRSF2 genotype: SRSF2 wt/wt). Also, the cell viability in assay [4] (SRSF2 genotype: P95H/wt) turned out to be 0.5%; in assay [4] (SRSF2 genotype: wt/wt), 0.54%.

`CC(C(=O)O)c1ccc2c(c1)Cc1cccnc1O2` (stereo not given) [Pranoprofen]: the cell viability was 105% and 106% in assay [1] (SRSF2 genotype: SRSF2 P95H/wt); 110% in assay [1] (SRSF2 genotype: SRSF2 wt/wt); 110% in assay [2] (SRSF2 genotype: SRSF2 P95H/wt); 107% in assay [2] (SRSF2 genotype: SRSF2 wt/wt); 102% in assay [3] (SRSF2 genotype: SRSF2 P95H/wt); 105% in assay [3] (SRSF2 genotype: SRSF2 wt/wt). Besides, the cell viability in assay [4] (SRSF2 genotype: P95H/wt) was determined as 112%; in assay [4] (SRSF2 genotype: wt/wt), 106%.

As for `COc1cc2c(cc1OC)[C@H]1[C@@H](C)c3ccc(OC)c(OC)c3CN1CC2` [Corydaline], the cell viability in assay [1] (SRSF2 genotype: SRSF2 P95H/wt) is 84.4% and 88.8%; in assay [1] (SRSF2 genotype: SRSF2 wt/wt), 86.6%; in assay [2] (SRSF2 genotype: SRSF2 P95H/wt), 83.2%; in assay [2] (SRSF2 genotype: SRSF2 wt/wt) it was 82%; in assay [3] (SRSF2 genotype: SRSF2 P95H/wt), 89.4%; in assay [3] (SRSF2 genotype: SRSF2 wt/wt), 90.9%. In addition, the cell viability in assay [4] (SRSF2 genotype: P95H/wt) worked out at 73.8%; in assay [4] (SRSF2 genotype: wt/wt), 79.1%.

For `CCOC(=O)c1cccc(N)c1` [Ethyl 3-Aminobenzoate methanesulfonate], the cell viability in assay [1] (SRSF2 genotype: SRSF2 P95H/wt) is 96.7% and 92.4%; in assay [1] (SRSF2 genotype: SRSF2 wt/wt), 85.1%; in assay [2] (SRSF2 genotype: SRSF2 P95H/wt) it was 87.2%; in assay [2] (SRSF2 genotype: SRSF2 wt/wt), 96.5%; in assay [3] (SRSF2 genotype: SRSF2 P95H/wt) it was 88.7%; in assay [3] (SRSF2 genotype: SRSF2 wt/wt), 96.5%. The cell viability in assay [4] (SRSF2 genotype: P95H/wt) came out at 94.2%; in assay [4] (SRSF2 genotype: wt/wt), 90.7%.

In the case of `Cc1cc(C)cc(NC(=O)Cc2ccc(OC(C)(C)C(=O)O)cc2)c1` [Efaproxiral sodium], the cell viability was 102% and 99.1% in assay [1] (SRSF2 genotype: SRSF2 P95H/wt); 99.9% in assay [1] (SRSF2 genotype: SRSF2 wt/wt); 109% in assay [2] (SRSF2 genotype: SRSF2 P95H/wt); 119% in assay [2] (SRSF2 genotype: SRSF2 wt/wt); 110% in assay [3] (SRSF2 genotype: SRSF2 P95H/wt); 103% in assay [3] (SRSF2 genotype: SRSF2 wt/wt). In addition, the cell viability in assay [4] (SRSF2 genotype: P95H/wt) is 106%; in assay [4] (SRSF2 genotype: wt/wt), 116%.

As to `Cc1cc(Nc2nc(N[C@@H](C)c3ccc(F)cc3)c(C#N)cc2F)n[nH]1`, the cell viability in assay [1] (SRSF2 genotype: SRSF2 P95H/wt) is 53.7% and 73%; in assay [1] (SRSF2 genotype: SRSF2 wt/wt), 75.5%; in assay [2] (SRSF2 genotype: SRSF2 P95H/wt), 30.6%; in assay [2] (SRSF2 genotype: SRSF2 wt/wt), 33.4%; in assay [3] (SRSF2 genotype: SRSF2 P95H/wt), 1.75%; in assay [3] (SRSF2 genotype: SRSF2 wt/wt), 3.5%. Further, the cell viability in assay [4] (SRSF2 genotype: P95H/wt) worked out at 6.13%; in assay [4] (SRSF2 genotype: wt/wt), 15.8%.

In the case of `COc1ccc(CNc2nc(N3CCC[C@H]3CO)ncc2C(=O)NCc2ncccn2)cc1Cl` [Avanafil], the cell viability in assay [1] (SRSF2 genotype: SRSF2 P95H/wt) is 96.2% and 96.6%; in assay [1] (SRSF2 genotype: SRSF2 wt/wt), 98.8%; in assay [2] (SRSF2 genotype: SRSF2 P95H/wt) it was 104%; in assay [2] (SRSF2 genotype: SRSF2 wt/wt), 106%; in assay [3] (SRSF2 genotype: SRSF2 P95H/wt) it was 103%; in assay [3] (SRSF2 genotype: SRSF2 wt/wt), 104%. Also, the cell viability in assay [4] (SRSF2 genotype: P95H/wt) is 102%; in assay [4] (SRSF2 genotype: wt/wt) it was 105%.

As for `O=S(=O)(O)c1ccc2cc(N=Nc3cc(S(=O)(=O)O)c4cccnc4c3O)ccc2c1`, the cell viability in assay [1] (SRSF2 genotype: SRSF2 P95H/wt) was 95.9% and 96.5%; in assay [1] (SRSF2 genotype: SRSF2 wt/wt), 89%; in assay [2] (SRSF2 genotype: SRSF2 P95H/wt), 93.5%; in assay [2] (SRSF2 genotype: SRSF2 wt/wt), 107%; in assay [3] (SRSF2 genotype: SRSF2 P95H/wt), 96.9%; in assay [3] (SRSF2 genotype: SRSF2 wt/wt) it was 95.2%. Further, the cell viability worked out at 88.5% in assay [4] (SRSF2 genotype: P95H/wt) and 94.5% in assay [4] (SRSF2 genotype: wt/wt).

For the molecule `CC(C)(C)S(=O)(=O)c1ccc2nccc(Nc3n[nH]c4ccc(F)cc34)c2c1`, the cell viability in assay [1] (SRSF2 genotype: SRSF2 P95H/wt) was 91.4% and 95.8%; in assay [1] (SRSF2 genotype: SRSF2 wt/wt), 98.8%; in assay [2] (SRSF2 genotype: SRSF2 P95H/wt), 92.8%; in assay [2] (SRSF2 genotype: SRSF2 wt/wt), 99.5%; in assay [3] (SRSF2 genotype: SRSF2 P95H/wt), 88%; in assay [3] (SRSF2 genotype: SRSF2 wt/wt) it was 95.6%. Moreover, the cell viability came to 88.9% in assay [4] (SRSF2 genotype: P95H/wt) and 86.2% in assay [4] (SRSF2 genotype: wt/wt).
